Test results as given in PubChem BioAssay (NCI).
This is part of a sample that, as a whole, favours compounds with a hit. Of some 83,000 tested, about 20% had one in any assay.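 Activity criterion: percent growth below 10, measured after cells in 96-well plates were exposed to a single compound concentration for 48 hours.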 Values without a mark were called inactive. Calls of active or inactive are those of the source.

The compounds below were run on MDA-MB-468 breast (assay: NCI-60 one-dose screen, 48 h (100 = growth as untreated, 0 = no growth, -100 = all killed)). Settings: 10 µM unless noted.
`C(=N\Nc1ncnc2sc3c(c12)CCNC3)/c1cccc2ccccc12` showed a growth of 72.1%. With `COc1ccc(-c2cc(-c3cccnc3)nc(S(=O)(=O)CC(=O)Nc3ccc(C)cc3)c2C#N)cc1OC` the growth was 96%. `CCCCCCCC/C=C/CCCCCCCC1=NCC[N+]1(CCO)CCO` showed a growth of 23%. With `COc1ccc2c(c1)c(-c1nc(-c3c[nH]c4ccncc34)cs1)cn2C` the growth was -60.8% (active). With `O=C(N/N=C/c1ccccc1)C(Oc1ccccc1)c1ccccc1` (stereo not given) the growth was 80.2%. `Cc1ccc(S(=O)(=O)Nc2cccc3[nH]c(C(F)(F)F)nc23)cc1` was tested, and the growth was 5.86% (active). In the case of `O=C(Nc1ccc(Oc2cccc(F)c2)c(Cl)c1)c1cccnc1`, the growth was -9.22% (active). For `Cn1cc(-c2cc(N)n3nc(-c4cn(C)c5ccc(Cl)cc45)cc3n2)c2cc(Cl)ccc21`, the growth was 96.3%. For `CC(=O)c1cc2c(N)c(C(=O)Nc3cccc4ccccc34)sc2nc1C`, the growth was 4% (active). Compound `N#Cc1cnn2c(-c3ccc(Cl)cc3)nc(NCCc3ccccc3)nc12` has a growth of 110%. Work on `C(=C1c2ccccc2-c2ccccc21)c1ccccn1` yielded a growth of 22.4%. With `O=C(c1nn(-c2ccccc2)c2c1CC(NCc1ccc(F)cc1)CC2)N1CCCCC1` (stereo not given) the growth was 97%. In the case of `Cc1cc(NS(=O)(=O)c2ccc(-c3cnc(C4CC4)o3)cc2)ccc1Cl`, the growth was -6.6% (active). With `CN(C)CCS(=O)(=O)CCN(C)C` the growth was 105%. `O=C(CCN1CCCC1)c1ccc([N+](=O)[O-])cc1` showed a growth of 85.3%. For `COC(=O)C(Sc1ccc(Cl)cc1)C1SC(=S)N(Cc2ccccc2)C1=O` (stereo not given), the growth was 94.7%. For `C#CCNC(=O)CC[C@@H](C)[C@H]1CC[C@H]2[C@@H]3CC[C@@H]4CC(=O)CC[C@]4(C)[C@H]3CC[C@]12C`, the growth was -19.7% [100 µM] (active). Compound `Cc1ccc(C(=O)Nc2cccc(C#Cc3cccc4[nH]nc(N)c34)c2)cc1C(F)(F)F` has a growth of 95.6%. `Cc1nnc2nc(N)[nH]n2c1=O` gave a growth of 108%. Work on `O=C1Nc2ccc(Cl)cc2/C1=N/N=C/c1c[nH]c2ccccc12` yielded a growth of 98.7%. `CNC(=O)CN1CCC(Oc2cc3c(Nc4cccc(Cl)c4F)ncnc3cc2OC)CC1` was tested, and the growth was -22.9% (active). `O=C1N=c2ccccc2=C1c1sc(=S)n(C2CC(=O)N(c3ccc(Cl)cc3)C2=O)c1O` (stereo not given) was tested, and the growth was 95.2%. `C/C=C(/C)C(=O)OC1C=C(CO)C(=O)C(OC(=O)C(C)(O)C(C)Cl)C1C(C)C` (stereo not given) was tested, and the growth was -51.9% (active). Work on `Cc1ccc2c(n1)C(=O)C(Br)=C(CC(C)C)C2=O` yielded a growth of 91.1%. `CCCCCCCCCCNC(=O)CI` was tested, and the growth was -40.5% (active). Compound `Cc1nc2nc(SCC(=O)O)[nH]c2c(=O)[nH]1` has a growth of 106%. With `O=C(O)c1cn(C2CC2)c2cc(N3CCN(Cc4nc5c(cnn5-c5ccc([N+](=O)[O-])cc5)c(=O)[nH]4)CC3)c(F)cc2c1=O` the growth was 103%. `O=[N+]([O-])c1cccc(-c2nc3sccn3c2-c2ccnc(NCCCNS(=O)(=O)c3cccc(F)c3)n2)c1` was tested, and the growth was -13.8% (active). Compound `Cc1nc2c(c(=O)[nH]1)C(c1ccccc1)c1ccc3ccccc3c1O2` (stereo not given) has a growth of 22.9%. Work on `COC(=O)[C@]1(C)CCC[C@]2(C)c3ccc(C(C)C)cc3C(=O)[C@@H](Br)[C@@H]12` yielded a growth of 78.3%. With `CCOC(=O)c1cc(N)nc2ccccc12` the growth was 106%. `O=C(CCc1ccc(O)cc1)N/N=C/c1cc(Br)ccc1O` was tested, and the growth was 56.8%. `CN1CCN(CCC(=O)Nc2cccc(-n3cc(-c4ccncc4)c(-c4ccc(Cl)c(O)c4)n3)c2)CC1` gave a growth of 12.7%. For `CCOC(=O)CSc1nc2sc3c(c2c(=O)n1-c1ccccc1)CCCCC3`, the growth was 122%. In the case of `O=C1CCc2c(sc3[nH]c(=S)n(-c4ccc(OC(F)(F)F)cc4)c(=O)c23)C1`, the growth was -4.6% (active). With `O=C1OCC2=C1C(c1cccc(Br)c1)c1cc3c(cc1N2CCO)CCC3` (stereo not given) the growth was -3.99% (active). `COc1ccc(Nc2ncc(Br)c(NCCCNC(=O)c3cccs3)n2)cc1` showed a growth of 51.1%. Work on `COc1cc(NCCCCCN)c2ncccc2c1` yielded a growth of 114%. `COc1cc(OC)c(C2SCC(=O)N2Nc2ncnc3ccccc23)cc1OC` (stereo not given) gave a growth of 111%. For `CNc1nnc2n(-c3ccccc3)c(=O)c3cnn(-c4ccccc4)c3n12`, the growth was 103%.
